IL1B secr inh: inflammasome signaling inhibition, IL-1 beta readout; THP-1 LPS/ATP IL-1B secretion, AlphaLISA, 16 h; active compounds read low; activity change, % at 57.5 µM; 4.7% of 360,000 active; in the data active = activity change below about -50%; inconclusive = mostly about -30% to -49%; note: % is set by controls: 0 for no effect and ±100 for the full control effect
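Secreted IL-1B measured by AlphaLISA bead assay after 16 h compound exposure of THP-1 cells; compounds (final up to 57.5 uM) added 1 h before LPS (250 ng/mL) and ATP (1.25 mM) stimulation; lower signal means less secretion.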
TDP1 cell noCPT: qHTS for Inhibitors of human tyrosyl-DNA phosphodiesterase 1 (TDP1): qHTS in cells in absence of CPT; Potency, µM (doses to about 46.2 µM), inactives show at the highest dose activity change, negative = growth inhibition, actives largely listed as inhibitors; AID 686978, 2013; 15% of 420,000 active; DT40 Tdp1-/- hTDP1 cells, no CPT, ATP luminescence, 48 h; note: potency is the fitted concentration of half-maximal effect; % is set by controls: 0 for no effect and ±100 for the full control effect; nearly all actives have a fitted effect of over 55% in size
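A cellular qHTS used chicken DT40 cells lacking endogenous Tdp1 but carrying stably transfected human TDP1. Compounds were applied without camptothecin, and cell growth kinetics were judged by ATP-dependent luminescence after ≥48 hr.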
BCR signal inh: inhibitors of chronic active B-cell receptor signaling. ABC-DLBCL IkBa-CBG/CBR reporter, luminescence ratio, 4 h. Potency, µM (titrated, usually from 46.1 µM), for the others: at the highest dose activity change, negative = inhibition, most hits filed as inhibitors. 0.05% of 340,000 active. AID 493014; active = well fitted inhibition curve with a large enough effect in the signal ratio, with a control signal flat, not every such curve was filed as active; inconclusive = small, poorly fitted or top-dose-only effect, or effect the other way, or a change in a side signal; the % refers to the signal ratio;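 note: potency is the fitted concentration of half-maximal effect; plate controls were basal doxycycline-induced cells for no effect and cells given 10 µM MG132 for full effect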
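Compounds up to 46 uM were incubated four hours with TMD8 cells whose green CBG68 luciferase is fused to IkappaBalpha; red CBR luminescence normalised the signal, and concentration-effect curves were fitted to fusion, red and ratio data.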
MCF10A rereplic: inducers of DNA re-replication in MCF 10A breast cells; MCF 10A DNA re-replication, Hoechst nuclear intensity, 48 h; Potency, µM (titrated, usually from 46.1 µM), for inactives: at the highest dose activity, positive = re-replication, hits mostly activators; 2.9% of 350,000 active; AID 624296; note: potency is the fitted concentration of half-maximal effect; % of control where 0% means no effect; nearly all actives have a fitted effect of over 50% in size
DT40 TDP1 CPT: DT40-hTDP1 cell growth loss with CPT. 12% of 420,000 active. Potency, µM (doses to about 46.2 µM), inactives show at the top dose activity change, negative = growth inhibition, most hits filed as inhibitors. AID 686979. chicken DT40 Tdp1-/-;hTDP1 cells + 20 nM CPT, ATP luminescence, 48 h; note: potency is the fitted concentration of half-maximal effect; % is set by controls: 0 for no effect and ±100 for the full control effect; nearly all actives have a fitted effect of over 55% in size
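Chicken DT40 Tdp1-/- cells complemented with human TDP1, 400 cells/well, exposed to compounds plus 20 nM camptothecin for at least 48 h at 37 C; viability read as ATP content by CellTiter-Glo luminescence.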
SW480 rereplic: DNA re-replication induction in SW480 cells; AID 624297; Potency, µM (doses to about 46.1 µM), inactives show at the highest dose re-replication activation, usual class: activators; SW480 DNA re-replication, Hoechst DNA content imaging, 48 h; 1.8% of 340,000 active; note: potency is the fitted concentration of half-maximal effect; % of control where 0% means no effect; nearly all actives have a fitted effect of over 55% in size
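First, 250 cells per well were seeded. Next, compound or vehicle (23 nL) was pinned in, plates sat 48 hr at 37 C. Finally Hoechst was added for 40 min before fluorescence scanning.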
Numbers without * were called inactive; u = inconclusive; x = no result given; [ ] = remark or other dose. An excerpt weighted towards active compounds, which were near 19% of everything screened. Unless noted, calls come from the whole dose curve; as a rule, active = well fitted curve in the direction sought with a large enough effect; inconclusive = small, poorly fitted or top-dose-only effect, or another doubt; inactive = no such curve, though single readings can be large; an effect the other way counts as inactive or inconclusive.

SMILES | IL1B secr inh | TDP1 cell noCPT | BCR signal inh | MCF10A rereplic | DT40 TDP1 CPT | SW480 rereplic
O=C(CSC1=NCCN1)Nc1cccc([N+](=O)[O-])c1 | -67* | 21µM* | u | u | 15µM* | 1%
COc1cc(NC(=O)Nc2ccccc2OC)c(OC)cc1NC(=O)CN1CCCCC1 | -4 | u | u | -3% | u | -5%
O=C(NCCC1=CCCCC1)c1ccc2c(c1)ncn2-c1cccc(Cl)c1 | x | 15µM* | u | x | 16µM* | x
O=c1c2ccccc2c(-c2ccccc2)nn1-c1ccc(Cl)c(Cl)c1 | -9 | u | 0% | 7% | u | 5%
S=C(NCc1ccco1)Nc1ccc(Oc2ccc(Cl)cc2)cc1 | -91* | u | -14% | 7.3µM* | u | 11%
CC(=O)Nc1c(C)nn(-c2ccccc2)c1N1CCC(C(=O)Nc2ccccc2F)CC1 | x | -13% | x | x | 14% | x
CCOC(=O)C1CCCN(C(=O)Cn2ncn3c(cc4sc(CC)cc43)c2=O)C1 (configuration not stated) | x | u | x | x | 21µM* | x
Cc1ccc([N+](=O)[O-])cc1N=Nc1c(C)[nH]n(C(N)=S)c1=O | 8 | -1% | u | 1% | -8% | -17%
COc1cc([N+](=O)[O-])cc2sc(NC(=O)c3c(F)cccc3F)nc12 | 2 | 10% | u | 0.73µM* | 1% | 0%
CCC(=O)O | x | -16% | x | x | -3% | x
CCCC(=O)Oc1c(Sc2ccc(Cl)cc2)c(C)nn1-c1ccccc1 | x | 21µM* | x | x | 21µM* | x
COc1cc([N+](=O)[O-])cc(/C=N/NC(=O)C(C)Nc2cccc(C)c2)c1O (configuration not stated) | 0 | u | 5% | u | 1% | x
Cc1cc(C)cc(N/C(N)=N/c2nc(C)cc(C)n2)c1 | -102* | u | u | u | u | u
COc1ccc(NC(=O)CN(C)Cc2cccs2)cc1Cl | u | u | u | -4% | u | 6%
COc1ccc(C(C)(NC(C)=O)c2nc(-c3cc(F)cc(F)c3)cs2)cc1 (configuration not stated) | -22 | 21µM* | x | x | 16µM* | x
CC(C)N1CCC(C)(C(=O)Nc2ccc(-n3cccc3)cc2)C1 (configuration not stated) | -17 | u | x | x | u | x
C[C@@H]1CCCCO[C@@H](CN(C)Cc2ccc(C(F)(F)F)cc2)[C@@H](C)CN([C@H](C)CO)C(=O)c2cc(N(C)C)ccc2O1 | -53* | 23µM* | x | x | 23µM* | x
C[C@H]1CN([C@@H](C)CO)C(=O)CCCn2cc(nn2)CO[C@@H]1CN(C)C(=O)Oc1ccccc1 | 5 | 18% | x | x | 6% | x
Cc1ccc(CNc2nc3ccccc3n2C)cc1 | -4 | u | 5% | u | -25% | -1%
COc1cccc(NC(=O)Cn2c(=O)n(Cc3ccco3)c(=O)c3cc(OC)c(OC)cc32)c1 | x | -6% | x | x | -14% | x
CC(C)(CNC(=O)c1cnn(-c2nccc(-c3cc4ccccc4o3)n2)c1C1CC1)N1CCOCC1 | x | -4% | x | x | -8%[9.04 µM] | x
CCOC(COC(=O)c1ccccc1C(=O)O)c1ccccc1 (configuration not stated) | 15 | -6% | x | x | 0% | x
CCn1cc(C(=O)NCc2cccc(F)c2)c(=O)c2cc(F)c(N3CCN(C(=O)c4ccco4)CC3)cc21 | -54* | 8.2µM* | 4% | u | 5.8µM* | -1%
CC(C)(C)c1cc(NC(=O)c2cccnc2)no1 | 0 | -13% | 1% | -3% | -1% | -4%
O=c1[nH]c(C2CCN(S(=O)(=O)c3ccc(C(F)(F)F)cc3)CC2)nc2c1nnn2Cc1ccccc1 | -71* | u | 0% | -1% | u | -8%
SMILES | IL1B secr inh | TDP1 cell noCPT | BCR signal inh | MCF10A rereplic | DT40 TDP1 CPT | SW480 rereplic
Cc1c(-c2ccccc2Cl)nc2ccccc2c1C(=O)O | 5 | -1% | 3% | -1% | 0% | -7%
Cc1cccc(NC(=O)CSc2nc3ccc(N4C(=O)c5ccccc5C4=O)cc3s2)c1C | -4 | 1% | -14% | 9.2µM* | u | u
CC(C)c1ccc(CNc2cc(N3CCCC3)ccc2[N+](=O)[O-])cc1 | u | u | 1% | -6% | 18µM* | -18%
N#CC1=C(N)Oc2cc(O)ccc2C1c1ccc(Br)s1 (configuration not stated) | 8 | u | -6% | -1% | u | -3%
CCc1ccc(NC(=O)C2(c3ccccc3)CC2(Cl)Cl)cc1 (configuration not stated) | -30 | u | 27% | 23µM* | u | u
CC(C)n1nc(C(=O)NNC(=O)c2ccc(OC(F)F)cc2)c2ccccc2c1=O | -4 | u | 0% | -1% | -24% | 0%
Cn1cc(Br)c(NS(=O)(=O)c2ccc(Cl)s2)n1 | -11 | -5% | 4% | -1% | 14% | -3%
O=C(CCS(=O)(=O)c1nc(-c2ccc3c(c2)OCO3)cc(C(F)(F)F)n1)Nc1ccc(Br)cc1 | x | 3.3µM* | x | x | 4.1µM* | x
CN(Cc1ccccc1)c1nc2c(S(=O)(=O)c3ccccc3)nnn2c2ccsc12 | x | -22% | x | x | 1% | x
O=C(NC(NNc1ccc([N+](=O)[O-])cc1)(C(F)(F)F)C(F)(F)F)c1ccccc1Cl | -7 | -15% | u | u | 1% | 1%
CN1CCN(C(=S)c2cn(CCOc3ccccc3)c3ccccc23)CC1 | 16 | 8% | 25% | -2% | -1% | -109%
COc1ccc(CCNC(=O)CSc2nc(-c3ccc(F)cc3)cc(C(F)(F)F)n2)cc1OC | x | u | x | x | 18µM* | x
Cc1ccc(NC(=O)CCC(=O)NNC(=O)Nc2cccc(Cl)c2)c(C)c1 | 0 | 2% | -3% | 8% | 4% | -4%
CSc1ccc(CN2CCC(C)(Oc3ccc(F)cc3)C2)cc1 (configuration not stated) | 3 | u | x | x | u | x
CCOC(=O)C1Oc2ccccc2C(c2ccc(F)cc2)=C1C(=O)OC (configuration not stated) | 27 | -27% | -1% | -4% | -9% | u

Screening data (PubChem BioAssay)
